Data as given in paper PMC7862700, “An all-to-all approach to the identification of sequence-specific readers for epigenetic DNA modifications on cytosine”.

Key:
Assay in all cases: DAPPL (digital affinity profiling via proximity ligation, sequencing); 10 mM Tris-HCl pH 7.5, 50 mM NaCl, 1 mM DTT, 4% glycerol, room temperature, 30 min; GST-TFs on glutathione beads, 16-mer random dsDNA library, 0.1% formaldehyde crosslink after washing; high values mean tight binding
Conditions in all cases: protein: recombinant; tags: N-terminal GST; dsDNA, one strand shown
ELK4 = biological target: T1, ELK4 (Homo sapiens, UniProt P28324-2 1-405)
T1 sequence: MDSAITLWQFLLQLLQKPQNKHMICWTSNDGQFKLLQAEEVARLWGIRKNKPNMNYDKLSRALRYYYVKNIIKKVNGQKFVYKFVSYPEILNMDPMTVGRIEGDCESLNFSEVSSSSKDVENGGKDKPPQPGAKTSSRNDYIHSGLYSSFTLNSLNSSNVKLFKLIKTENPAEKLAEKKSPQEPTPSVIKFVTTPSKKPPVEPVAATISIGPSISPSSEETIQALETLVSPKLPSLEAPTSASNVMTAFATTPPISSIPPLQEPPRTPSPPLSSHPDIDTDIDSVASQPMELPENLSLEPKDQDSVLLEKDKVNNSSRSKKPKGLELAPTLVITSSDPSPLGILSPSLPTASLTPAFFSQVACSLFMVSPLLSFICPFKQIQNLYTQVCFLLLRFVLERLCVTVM
Method in brief: (§1)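 In yeast, human transcription factors were expressed with a GST fusion, then pulled down on glutathione beads and given DNA barcodes. Pooled with a tag-only sample, they were exposed to 200 nmole of a 16-mer random double-stranded DNA library (Tris/NaCl/DTT/glycerol buffer, room temperature, 30 min), washed, crosslinked with 0.1% formaldehyde, proximity-ligated using BsaI/T4 ligase for 1 h at 37 °C, PCR-amplified and read on an Illumina NextSeq500. Each hexamer's frequency of reads for a factor, divided by the matching frequency for the tag-only sample, gives the binding signal.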

GABPA = biological target: T2, GABPA (Homo sapiens, UniProt Q06546 1-454)
T2 sequence: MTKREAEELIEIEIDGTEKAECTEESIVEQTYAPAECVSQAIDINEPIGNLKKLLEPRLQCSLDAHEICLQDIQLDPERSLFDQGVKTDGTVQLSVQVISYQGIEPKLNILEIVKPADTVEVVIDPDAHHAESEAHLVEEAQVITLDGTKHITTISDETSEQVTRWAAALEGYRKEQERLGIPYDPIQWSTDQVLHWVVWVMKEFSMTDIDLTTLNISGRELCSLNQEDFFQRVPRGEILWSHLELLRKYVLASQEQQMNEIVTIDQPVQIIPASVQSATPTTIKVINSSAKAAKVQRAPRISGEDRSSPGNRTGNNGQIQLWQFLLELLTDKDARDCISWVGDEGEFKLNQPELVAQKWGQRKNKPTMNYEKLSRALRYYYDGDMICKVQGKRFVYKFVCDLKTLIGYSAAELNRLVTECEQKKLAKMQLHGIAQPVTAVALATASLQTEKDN
Method in brief: as §1

ELF1 = ELF1 (Homo sapiens, UniProt P32519 1-619)
Method in brief: as §1

SPI1 = SPI1 (Homo sapiens, UniProt P17947 1-270)
Method in brief: as §1

SPIB = SPIB (Homo sapiens, UniProt Q01892 1-262)
Method in brief: as §1

FEV = biological target: T3, FEV (Homo sapiens, UniProt Q99581 1-238)
T3 sequence: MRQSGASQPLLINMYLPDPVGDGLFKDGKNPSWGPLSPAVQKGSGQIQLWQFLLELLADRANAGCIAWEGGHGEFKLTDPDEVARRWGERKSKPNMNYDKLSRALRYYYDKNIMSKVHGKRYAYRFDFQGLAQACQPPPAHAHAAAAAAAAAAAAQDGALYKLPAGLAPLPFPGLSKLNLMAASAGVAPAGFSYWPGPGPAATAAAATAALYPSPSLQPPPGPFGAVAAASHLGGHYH
Method in brief: as §1

ELF4 = ELF4 (Homo sapiens, UniProt Q99607 1-663)
Method in brief: as §1

ETV2 = biological target: T4, ETV2 (Homo sapiens, UniProt O00321 1-342)
T4 sequence: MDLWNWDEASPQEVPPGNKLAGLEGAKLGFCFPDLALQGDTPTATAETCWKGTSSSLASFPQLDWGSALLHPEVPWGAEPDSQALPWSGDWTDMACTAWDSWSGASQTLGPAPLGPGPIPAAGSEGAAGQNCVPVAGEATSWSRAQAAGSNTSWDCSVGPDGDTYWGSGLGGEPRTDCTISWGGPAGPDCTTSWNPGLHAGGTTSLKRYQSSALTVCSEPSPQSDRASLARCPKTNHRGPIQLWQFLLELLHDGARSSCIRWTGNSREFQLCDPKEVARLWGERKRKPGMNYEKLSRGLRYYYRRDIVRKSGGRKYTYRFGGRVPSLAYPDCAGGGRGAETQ
Method in brief: as §1

ELF3 = biological target: T5, ELF3 (Homo sapiens, UniProt P78545 1-371)
T5 sequence: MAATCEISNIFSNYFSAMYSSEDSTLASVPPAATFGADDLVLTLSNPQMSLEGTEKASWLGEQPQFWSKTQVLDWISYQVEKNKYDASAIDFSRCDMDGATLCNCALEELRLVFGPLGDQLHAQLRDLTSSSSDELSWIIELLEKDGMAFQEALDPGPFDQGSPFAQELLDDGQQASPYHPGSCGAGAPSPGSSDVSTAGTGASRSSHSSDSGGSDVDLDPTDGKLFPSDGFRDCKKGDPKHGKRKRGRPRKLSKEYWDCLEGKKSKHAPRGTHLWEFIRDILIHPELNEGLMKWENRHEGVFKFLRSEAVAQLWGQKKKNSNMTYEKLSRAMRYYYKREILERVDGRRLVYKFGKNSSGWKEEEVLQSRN
Method in brief: as §1

ERF = biological target: T6, ERF (Homo sapiens, UniProt P50548 1-548)
T6 sequence: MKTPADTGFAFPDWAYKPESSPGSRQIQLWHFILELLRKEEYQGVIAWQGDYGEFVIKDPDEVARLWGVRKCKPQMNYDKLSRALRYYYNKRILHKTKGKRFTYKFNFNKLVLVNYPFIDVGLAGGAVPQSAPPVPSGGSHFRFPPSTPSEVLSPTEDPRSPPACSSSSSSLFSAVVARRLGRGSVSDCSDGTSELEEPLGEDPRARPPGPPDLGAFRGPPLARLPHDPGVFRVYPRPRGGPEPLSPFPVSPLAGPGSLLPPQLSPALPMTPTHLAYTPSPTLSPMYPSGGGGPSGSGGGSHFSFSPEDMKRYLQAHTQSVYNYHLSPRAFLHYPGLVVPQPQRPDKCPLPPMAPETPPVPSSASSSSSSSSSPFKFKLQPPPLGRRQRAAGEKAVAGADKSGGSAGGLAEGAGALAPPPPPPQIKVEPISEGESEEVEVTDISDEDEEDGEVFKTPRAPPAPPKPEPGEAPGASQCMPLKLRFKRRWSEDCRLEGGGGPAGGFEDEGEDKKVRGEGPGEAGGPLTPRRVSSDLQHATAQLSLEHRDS
Method in brief: as §1

ETV3L = biological target: T7, ETV3L (Homo sapiens, UniProt Q6ZN32 1-361)
T7 sequence: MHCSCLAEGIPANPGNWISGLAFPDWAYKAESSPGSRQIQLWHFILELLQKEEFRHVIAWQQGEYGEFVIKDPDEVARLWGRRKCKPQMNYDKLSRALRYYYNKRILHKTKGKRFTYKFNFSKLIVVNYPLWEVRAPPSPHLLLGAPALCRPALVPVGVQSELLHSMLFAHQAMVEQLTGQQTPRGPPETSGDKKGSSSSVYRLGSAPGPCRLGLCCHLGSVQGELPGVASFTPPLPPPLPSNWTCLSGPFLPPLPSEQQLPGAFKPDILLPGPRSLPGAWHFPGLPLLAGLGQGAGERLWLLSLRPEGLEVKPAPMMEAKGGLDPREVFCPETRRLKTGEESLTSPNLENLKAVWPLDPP
Method in brief: as §1

SPDEF = biological target: T8, SPDEF (Homo sapiens, UniProt O95238 1-335)
T8 sequence: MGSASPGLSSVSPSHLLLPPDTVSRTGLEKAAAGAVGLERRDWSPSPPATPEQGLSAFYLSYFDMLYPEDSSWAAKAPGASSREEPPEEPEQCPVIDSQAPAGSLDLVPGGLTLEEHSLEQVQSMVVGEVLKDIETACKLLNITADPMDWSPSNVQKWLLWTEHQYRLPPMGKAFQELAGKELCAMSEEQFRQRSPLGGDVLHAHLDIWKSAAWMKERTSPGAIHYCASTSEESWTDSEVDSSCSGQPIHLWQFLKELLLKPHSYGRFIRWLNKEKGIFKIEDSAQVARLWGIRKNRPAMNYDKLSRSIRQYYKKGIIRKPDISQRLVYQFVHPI
Method in brief: as §1

ETV7 = biological target: T9, ETV7 (Homo sapiens, UniProt Q9Y603 1-341)
T9 sequence: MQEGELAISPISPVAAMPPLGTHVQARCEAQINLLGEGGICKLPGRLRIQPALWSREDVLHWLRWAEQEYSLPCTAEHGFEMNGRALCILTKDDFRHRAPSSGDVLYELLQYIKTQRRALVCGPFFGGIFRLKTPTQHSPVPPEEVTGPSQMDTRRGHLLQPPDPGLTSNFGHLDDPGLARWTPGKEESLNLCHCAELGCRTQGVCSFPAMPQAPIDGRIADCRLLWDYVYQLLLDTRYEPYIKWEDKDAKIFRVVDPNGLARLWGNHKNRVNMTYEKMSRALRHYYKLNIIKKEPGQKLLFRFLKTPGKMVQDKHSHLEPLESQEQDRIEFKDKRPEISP
Method in brief: as §1

ELF5 = biological target: T10, ELF5 (Homo sapiens, UniProt Q9UKW6-2 1-255)
T10 sequence: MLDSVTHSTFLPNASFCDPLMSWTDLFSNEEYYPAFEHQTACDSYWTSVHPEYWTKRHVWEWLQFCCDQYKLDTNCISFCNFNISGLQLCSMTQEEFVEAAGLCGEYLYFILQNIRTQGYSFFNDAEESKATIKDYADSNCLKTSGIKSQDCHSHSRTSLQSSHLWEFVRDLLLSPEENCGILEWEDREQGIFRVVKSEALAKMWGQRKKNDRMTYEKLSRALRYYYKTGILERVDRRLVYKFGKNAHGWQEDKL
Method in brief: as §1

ETV3 = biological target: T11, ETV3 (Homo sapiens, UniProt P41162-2 1-143)
T11 sequence: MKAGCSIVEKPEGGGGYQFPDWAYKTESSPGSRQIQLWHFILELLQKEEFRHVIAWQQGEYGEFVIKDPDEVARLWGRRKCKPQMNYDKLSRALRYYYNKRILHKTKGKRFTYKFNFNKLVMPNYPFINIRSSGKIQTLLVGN
Method in brief: as §1

Chain of ELF1 (P32519 whole entry): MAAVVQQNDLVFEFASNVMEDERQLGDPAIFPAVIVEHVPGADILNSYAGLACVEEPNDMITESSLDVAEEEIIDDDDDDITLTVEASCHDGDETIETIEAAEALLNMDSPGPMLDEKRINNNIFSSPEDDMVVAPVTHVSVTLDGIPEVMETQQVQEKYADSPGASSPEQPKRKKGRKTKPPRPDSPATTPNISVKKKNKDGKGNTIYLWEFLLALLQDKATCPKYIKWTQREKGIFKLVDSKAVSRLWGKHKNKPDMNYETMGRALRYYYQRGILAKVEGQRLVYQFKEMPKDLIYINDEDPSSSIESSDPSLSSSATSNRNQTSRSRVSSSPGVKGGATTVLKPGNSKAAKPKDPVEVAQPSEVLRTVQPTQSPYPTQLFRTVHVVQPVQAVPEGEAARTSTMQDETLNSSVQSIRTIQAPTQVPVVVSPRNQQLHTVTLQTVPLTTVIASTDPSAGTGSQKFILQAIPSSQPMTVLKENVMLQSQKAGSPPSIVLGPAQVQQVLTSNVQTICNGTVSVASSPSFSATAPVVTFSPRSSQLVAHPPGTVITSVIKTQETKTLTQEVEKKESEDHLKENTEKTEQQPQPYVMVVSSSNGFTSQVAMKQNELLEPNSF
Chain of ELF4 (Q99607 whole entry): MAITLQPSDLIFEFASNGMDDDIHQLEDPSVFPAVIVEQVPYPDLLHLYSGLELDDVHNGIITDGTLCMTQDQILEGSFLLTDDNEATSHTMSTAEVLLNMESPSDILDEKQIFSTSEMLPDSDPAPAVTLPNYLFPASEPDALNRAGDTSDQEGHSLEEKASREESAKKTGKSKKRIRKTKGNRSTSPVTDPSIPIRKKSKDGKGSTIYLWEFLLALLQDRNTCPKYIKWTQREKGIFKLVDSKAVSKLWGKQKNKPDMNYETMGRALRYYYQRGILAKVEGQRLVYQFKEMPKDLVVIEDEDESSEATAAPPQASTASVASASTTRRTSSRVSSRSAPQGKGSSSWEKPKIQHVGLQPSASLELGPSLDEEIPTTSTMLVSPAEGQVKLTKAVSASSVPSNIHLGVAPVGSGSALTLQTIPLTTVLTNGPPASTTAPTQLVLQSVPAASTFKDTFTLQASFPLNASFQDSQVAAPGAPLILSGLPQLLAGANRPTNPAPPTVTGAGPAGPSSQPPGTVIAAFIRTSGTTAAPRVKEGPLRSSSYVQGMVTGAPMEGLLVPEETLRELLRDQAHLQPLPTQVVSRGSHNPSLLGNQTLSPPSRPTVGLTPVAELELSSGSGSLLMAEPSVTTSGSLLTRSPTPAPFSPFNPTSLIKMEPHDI
Chain of SPIB (Q01892 whole entry): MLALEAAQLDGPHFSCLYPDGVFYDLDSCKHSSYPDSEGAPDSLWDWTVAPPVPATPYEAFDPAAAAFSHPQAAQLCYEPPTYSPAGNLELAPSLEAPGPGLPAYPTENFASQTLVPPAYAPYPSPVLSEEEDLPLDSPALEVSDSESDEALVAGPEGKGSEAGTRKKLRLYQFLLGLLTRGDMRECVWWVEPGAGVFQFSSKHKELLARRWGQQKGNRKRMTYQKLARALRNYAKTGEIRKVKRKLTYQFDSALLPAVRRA

CTGTGT
binding signal (ELK4): 1.04 fold enrichment (6-mer frequency, TF over GST control)

TCGCGG
binding signal (GABPA): 1.07 fold enrichment (6-mer frequency, TF over GST control)
binding signal (ELF1): 1.02 fold enrichment (6-mer frequency, TF over GST control)
binding signal (SPI1): 1 fold enrichment (6-mer frequency, TF over GST control)
binding signal (SPIB): 1.02 fold enrichment (6-mer frequency, TF over GST control)
binding signal (FEV): 1.02 fold enrichment (6-mer frequency, TF over GST control)
binding signal (ELF4): 1.03 fold enrichment (6-mer frequency, TF over GST control)
binding signal (ELK4): 1.05 fold enrichment (6-mer frequency, TF over GST control)
binding signal (ETV2): 1.11 fold enrichment (6-mer frequency, TF over GST control)
binding signal (ELF3): 1.03 fold enrichment (6-mer frequency, TF over GST control)
binding signal (ERF): 1.09 fold enrichment (6-mer frequency, TF over GST control)
binding signal (ETV3L): 1.04 fold enrichment (6-mer frequency, TF over GST control)
binding signal (SPDEF): 1.01 fold enrichment (6-mer frequency, TF over GST control)
binding signal (ETV7): 1.02 fold enrichment (6-mer frequency, TF over GST control)
binding signal (ELF5): 1 fold enrichment (6-mer frequency, TF over GST control)
binding signal (ETV3): 1.04 fold enrichment (6-mer frequency, TF over GST control)
